Consider 66 compounds from PubChem BioAssay AID778 (Sanford-Burnham Center for Chemical Genomics, 2007).

In general, inhibition refers to the change of the read-out against control, counted positive when it falls.

The structures appear in SMILES notation. In all, about 96,000 compounds went through this assay and about 20,000 (21%) were called active.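 The calls were made as follows: active = CYP2C19 inhibition above a set limit at 5 µM in the primary screen (cut at about 50% in these data); inactive = the rest.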 The list is a sample of the results.

For the assay, the target named is Cytochrome P450 2C19 (Homo sapiens) (UniProt P33261). As to the kind of experiment: blockers of cytochrome P450 2C19 activity – biochemical, luminescence, ADME assay, primary screen (AID 778).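 Also: plate controls were negative control wells for no effect and 2.5 mM tranylcypromine positive control for full effect.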 The settings on record: CYP2C19 Supersomes, luciferin-H EGE luminescence, 30 min; at 5 µM; hits give high values.
Cytochrome P450 2C19 (Homo sapiens), sequence (P33261 whole entry, looked up): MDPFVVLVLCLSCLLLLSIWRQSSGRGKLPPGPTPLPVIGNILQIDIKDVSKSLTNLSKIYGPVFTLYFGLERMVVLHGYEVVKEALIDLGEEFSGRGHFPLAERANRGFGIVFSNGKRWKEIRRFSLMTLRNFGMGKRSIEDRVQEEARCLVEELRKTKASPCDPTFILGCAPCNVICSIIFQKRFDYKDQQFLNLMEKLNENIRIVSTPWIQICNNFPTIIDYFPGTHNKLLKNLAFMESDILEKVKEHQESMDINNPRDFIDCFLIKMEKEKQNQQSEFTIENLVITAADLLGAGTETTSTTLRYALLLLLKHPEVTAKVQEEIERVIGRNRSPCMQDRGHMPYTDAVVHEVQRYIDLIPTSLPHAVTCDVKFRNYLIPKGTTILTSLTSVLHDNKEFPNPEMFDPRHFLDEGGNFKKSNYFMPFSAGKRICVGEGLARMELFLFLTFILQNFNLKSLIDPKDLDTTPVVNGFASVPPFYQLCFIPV
`CCOc1ccc2[nH]c(=O)c(CN(Cc3nnnn3Cc3ccccc3)CC3CCCO3)cc2c1` (stereo unspecified): the inhibition was 8.7% (inactive).
Regarding `c1ccc2c(C[n+]3csc4ccccc43)cccc2c1`, the inhibition is 60.7% (active).
As to `CCCn1c(C(O)c2cc(OC)ccc2OC)nc2ccccc21` (stereo unspecified), the inhibition is 74.3% (active).
For the compound `COc1ccccc1N1CCN(CCCCOc2ccc(F)cc2)CC1`, the inhibition is 13.1% (inactive).
Consider `CN=C1S/C(=C\c2ccc(Sc3ccc(Cl)cc3)o2)C(=O)N1C`, for which the inhibition is 7.4% (inactive).
With `O=C(CN(Cc1ccccc1)C(=O)c1ccc2c(c1)OCCO2)NCc1ccc2c(c1)OCO2`, the inhibition was 29.2% (inactive).
Then `CC1(C)CC(CC(=O)O)C(=O)O1` (stereo unspecified), with -11.1% (inactive); and `Cc1cc(Nc2ccccc2)n(CCC#N)n1`, with -5.9% (inactive); and `O=C(Nc1ccc(Cl)cc1)c1ccsn1`, with 25.4% (inactive).
Turning to `COc1ccc(-c2cc3nc(C)c(CCC(=O)NC(C)CCc4ccco4)c(C)n3n2)c(OC)c1` (stereo unspecified), the inhibition was 30.5% (inactive).
The value for `O=C(N/N=C/c1ccc(O)c(O)c1)C1c2ccccc2Oc2ccccc21` was -4.1% (inactive).
Turning to `O=C(Nc1c(Cl)cccc1Cl)C1CCC1`, the inhibition is -0.2% (inactive).
In the case of `Cc1noc(C)c1COC(=O)c1cc2ccccc2cc1O`, the inhibition was 89.3% (active).
The value for `Cc1n[nH]c(=O)n1-c1ccc(Oc2ccccc2)cc1` was 18.5% (inactive); that for `CCOCCCNC(=O)Cc1cc(=O)[nH]c(=O)[nH]1` was -18.9% (inactive); that for `C=CCN(C(=O)Nc1ccc2oc(C)nc2c1)c1ccccc1` was 14.7% (inactive).
On to `Cc1cc(C)cc(OCc2nnc(SCC(=O)OC3CCCCC3)o2)c1`, for which the inhibition was 4.2% (inactive).
For the compound `COC(=O)CNC(=O)c1ccccc1F`, the inhibition was -5.1% (inactive).
As for `CC1(C)CC(=O)c2cc(OCC(=O)NCC3CCCO3)ccc2O1` (stereo unspecified), the inhibition is 16.2% (inactive).
For `O=C1CCc2cc(S(=O)(=O)N3CCC(C(=O)NCc4ccccc4Cl)CC3)ccc2N1`, the inhibition is 88.6% (active).
Then `CCOc1ccccc1Nc1nnc(SCc2ccc(C(=O)OC)o2)s1`, with 43% (inactive).
As for `COCCN(C(=O)CCC(=O)Nc1ccccn1)C(C(=O)NCCC(C)C)c1ccc(OC)cc1` (stereo unspecified), the inhibition was 42.4% (inactive).
Regarding `Cc1cc(C)n(C(=O)c2ccc(C)c(S(=O)(=O)N3CCOCC3)c2)n1`, the inhibition is 68.7% (active).
Then `CCCCCn1c(SCCC(C)C)nc2c1c(=O)[nH]c(=O)n2C`, with 8.6% (inactive); and `COc1ccc(C)c(Cn2c(-c3nonc3N)nc3ccccc32)c1`, with 18.5% (inactive).
As to `CCc1ccccc1NC(=O)c1cccs1`, the inhibition is -1% (inactive).
Turning to `CCOC(=O)C(=CNc1cccc(C)n1)C(=O)OCC`, the inhibition was 8.8% (inactive).
On to `COCCCNC(=O)CN1CCN(Cc2ccccc2Cl)C1=O`, for which the inhibition is -10.8% (inactive).
As for `CCCCc1nccn1CCn1ccnc1CCCC`, the inhibition is -17.6% (inactive).
As for `CC1(C)CC(=O)C2=C(C1)NCN(CCCN1CCOCC1)C2`, the inhibition was -0.8% (inactive).
Take `CCCc1nnc(NC(=O)c2cc(OC)cc(OC)c2)s1`: the inhibition is 32.5% (inactive).
In the case of `CCOc1cccc(SCc2noc(C(=O)NC(C)C)c2C(=O)O)c1`, the inhibition was 8.8% (inactive).
On to `N=c1n(Cc2ccc(Cl)cc2)c2ccccc2n1CC(O)c1ccco1` (stereo unspecified), for which the inhibition was 83.1% (active).
Then `COc1cc(/C=C(\C#N)c2nc3c(s2)CC(C)CC3)ccc1O` (stereo unspecified), with 2.4% (inactive); and `CCOc1ccc(N(CC(=O)OC)S(=O)(=O)c2c(C)noc2C)cc1`, with 50.6% (active).
Then `O=C(Nc1ccncc1)c1cc2ccccc2o1`, with 99.6% (active).
`Cc1ccc(-n2nc(-c3ccco3)cc2C(=O)NCc2cccnc2)cc1`: the inhibition is 16.2% (inactive).
Regarding `O=C1c2oc3ccccc3c(=O)c2C(c2cccc(O)c2)N1c1ccccn1` (stereo unspecified), the inhibition is 38.4% (inactive).
Take `Cc1ccccc1C(=O)N1CCC(C(=O)Nc2ccc(S(=O)(=O)N(C)C(C)C)cc2)CC1`: the inhibition is 25.1% (inactive).
With `CN1/C(=C\C=C2\N=C(c3ccc(F)cc3)OC2=O)C(C)(C)c2ccccc21`, the inhibition is 45.9% (inactive).
Turning to `COc1ccc(NC(=O)c2ccc(OC)cc2)cc1`, the inhibition was -5.6% (inactive).
As for `Cc1cc(O)ccc1-c1cnc2ccccc2n1`, the inhibition was 60.7% (active).
For `CC(C)[C@H](NC(=O)Nc1ccc(S(N)(=O)=O)cc1)C(=O)O`, the inhibition was -1.3% (inactive).
For `O=C(CSCc1ccc(Br)cc1)Nc1ccc(S(=O)(=O)N2CCCCCC2)cc1`, the inhibition is 27.3% (inactive).
As for `Cc1ccc(SCC(=O)c2sc(-c3ccccc3)nc2C)cc1`, the inhibition is 60.9% (active).
On to `CCOC(=O)c1[nH]c2ccccc2c1N=C(C)N(CC)CC`, for which the inhibition was -9.4% (inactive).
Consider `COCCCNC(=O)Cn1cc(C(=O)C2CC2)c2ccccc21`, for which the inhibition is 32.1% (inactive).
Then `O=c1[nH]c(CSc2ncc(-c3ccc(F)cc3)n2Cc2ccco2)nc2ccccc12`, with 32% (inactive); and `COc1ccccc1C1C2=C(COC2=O)Nc2cc3c(cc21)OCO3` (stereo unspecified), with 91.7% (active).
Then `COc1ccc(CN2CC(C(=O)NCCN3CCN(c4ccccc4F)CC3)CC2=O)cc1` (stereo unspecified), with -6.5% (inactive); and `Cc1nc2ccc(C(=O)N3CCSCC3)cc2s1`, with -5.2% (inactive).
As for `CC(=O)CSc1nnc(CSc2ncccn2)n1C1CCCCC1`, the inhibition is -8.3% (inactive).
The value for `Cc1cc2ncn(CCCCOc3ccccc3)c2cc1C` was 40.1% (inactive); that for `COc1ccc(S(=O)(=O)N2CCCC(C(=O)Nc3ccc(NC(=O)c4ccccn4)cc3)C2)cc1` (stereo unspecified) was 20.8% (inactive).
With `O=C(Nc1cccc2c1CCCC2)C1CCN(C(=O)NC2CCCCC2)CC1`, the inhibition is 2.3% (inactive).
As for `Fc1ccc(CNc2nc3ccccc3n3nnnc23)cc1`, the inhibition is 6% (inactive).
The value for `Cc1ccc2cccc(O)c2[n+]1[O-]` was 1.9% (inactive).
As for `CN(c1cccc(NC(=O)Nc2ccc(Cl)cc2)c1)S(C)(=O)=O`, the inhibition was 28.5% (inactive).
Consider `COc1c(Cl)cc(C(=O)Nc2ccc(Cl)cn2)cc1Cl`, for which the inhibition was 3.2% (inactive).
Then `CCOC(=O)C(C)Sc1nc2ccccc2c(=O)n1CC1CCCCC1` (stereo unspecified), with 71.3% (active); and `CCCn1c(C(O)c2ccc(OCC)cc2)nc2ccccc21` (stereo unspecified), with 90.6% (active); and `CC(NC(=O)COc1ccccc1)C(=O)NC1=NCCS1` (stereo unspecified), with 10.5% (inactive).
Take `CCN1CCN(CCCCOc2ccccc2F)CC1`: the inhibition was 2.6% (inactive).
Take `COc1cccc(NC(=O)c2nn(C34CC5CC(CC(C5)C3)C4)cc2[N+](=O)[O-])c1`: the inhibition was 9.7% (inactive).
In the case of `COc1ccc(-c2noc(CSc3ccc(C)cc3)n2)cc1`, the inhibition is 78.6% (active).
`N=c1c2c3c(sc2ncn1N)CCCCC3`: the inhibition is -16% (inactive).
